Measured values reported in PubChem BioAssay.
Active and inactive are the calls of the source. Unless noted, how the calls were made is not given here.

Legend:
[1] = anti-His antibody binders, primary screen, artefact control for SMM control protein annotation, biochemical, small-molecule microarray, 635 nm fluorescence (AID 1128); conditions: anti-His Alexa647 antibody binding, higher = more signal;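 further: score merges feature fluorescence with signal-to-noise for each printed compound spot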
[2] = tested on: Human papillomavirus type 1a E7 protein (residues 1-88); assay: HPV1a E7 small-molecule binders, primary screen, biochemical, small-molecule microarray, residues 1-88, 635 nm (AID 1129); conditions: small-molecule microarray binding, fluorescence 635 nm; higher = more signal
[3] = molecular target: Focal adhesion kinase 1 (Homo sapiens) (UniProt Q05397); assay: small-molecule microarray binders of FAK, primary screen, biochemical, 635/667 nm fluorescence, BSA, DTT (AID 1130); conditions: PTK2 binding, 635 nm fluorescence, higher = more signal;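 further: composite of spot emission at 667 nm and signal to noise over triplicate slides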
Sequence of Focal adhesion kinase 1 (Homo sapiens) (Q05397 whole entry, looked up): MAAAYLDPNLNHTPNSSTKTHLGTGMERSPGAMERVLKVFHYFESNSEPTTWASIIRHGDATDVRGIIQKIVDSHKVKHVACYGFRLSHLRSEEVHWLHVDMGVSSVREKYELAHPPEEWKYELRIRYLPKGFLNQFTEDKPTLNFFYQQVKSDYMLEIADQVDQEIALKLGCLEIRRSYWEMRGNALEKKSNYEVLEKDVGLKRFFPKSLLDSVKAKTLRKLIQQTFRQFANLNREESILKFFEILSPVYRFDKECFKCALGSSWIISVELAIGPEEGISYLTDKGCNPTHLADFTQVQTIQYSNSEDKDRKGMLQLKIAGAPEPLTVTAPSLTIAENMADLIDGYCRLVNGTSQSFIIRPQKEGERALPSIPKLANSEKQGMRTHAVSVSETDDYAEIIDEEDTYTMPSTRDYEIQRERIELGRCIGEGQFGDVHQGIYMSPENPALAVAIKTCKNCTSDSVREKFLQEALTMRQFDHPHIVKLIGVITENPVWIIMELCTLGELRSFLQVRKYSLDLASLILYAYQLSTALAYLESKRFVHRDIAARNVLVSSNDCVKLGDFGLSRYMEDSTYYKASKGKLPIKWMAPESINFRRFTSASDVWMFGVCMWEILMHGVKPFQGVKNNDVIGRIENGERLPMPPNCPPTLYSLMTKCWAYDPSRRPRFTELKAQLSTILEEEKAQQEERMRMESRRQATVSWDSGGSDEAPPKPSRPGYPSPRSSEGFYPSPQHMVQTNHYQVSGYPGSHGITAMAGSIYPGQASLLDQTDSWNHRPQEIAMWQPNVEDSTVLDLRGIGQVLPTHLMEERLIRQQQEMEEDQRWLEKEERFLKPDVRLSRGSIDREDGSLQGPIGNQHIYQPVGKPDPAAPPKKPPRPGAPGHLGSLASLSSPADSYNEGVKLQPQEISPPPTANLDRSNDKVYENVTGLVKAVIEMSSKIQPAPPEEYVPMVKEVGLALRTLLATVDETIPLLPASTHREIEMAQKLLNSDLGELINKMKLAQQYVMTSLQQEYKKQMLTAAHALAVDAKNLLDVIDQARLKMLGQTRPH

[4] = tested on: Fibrinogen (Alexa647-labelled); assay: fibrinogen binders on compound microarrays, profiling panel, artefact control for SMM control-protein annotation, biochemical, small-molecule microarray, 635/667 nm fluorescence (AID 1131); conditions: fibrinogen-A647 binding fluorescence, higher = more signal;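 further: z-score merges 667 nm fluorescence with per-spot signal-to-noise over triplicate slides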
[5] = molecular target: Follistatin (Homo sapiens) (UniProt P19883); assay: follistatin binders on small-molecule microarrays, primary screen, biochemical, small-molecule microarray, 635/667 nm fluorescence (AID 1132); conditions: FST binding, 635 nm fluorescence, higher = more signal
Sequence of Follistatin (Homo sapiens) (P19883 whole entry, looked up): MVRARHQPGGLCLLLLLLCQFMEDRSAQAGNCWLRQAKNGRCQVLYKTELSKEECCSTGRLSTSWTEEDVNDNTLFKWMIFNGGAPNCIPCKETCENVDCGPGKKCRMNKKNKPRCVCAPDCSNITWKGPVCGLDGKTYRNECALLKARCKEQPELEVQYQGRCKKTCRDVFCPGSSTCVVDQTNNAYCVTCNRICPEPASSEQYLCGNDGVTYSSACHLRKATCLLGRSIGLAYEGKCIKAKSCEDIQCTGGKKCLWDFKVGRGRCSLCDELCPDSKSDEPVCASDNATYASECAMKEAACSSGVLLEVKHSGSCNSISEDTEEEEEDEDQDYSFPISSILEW

[6] = molecular target: Fibroblast growth factor 2 (Homo sapiens) (UniProt P09038); assay: FGF2 binders on small-molecule microarrays, primary screen, biochemical, small-molecule microarray, 635/667 nm fluorescence (AID 1133); conditions: small-molecule microarray binding, FGF2, fluorescence 635/667; higher = more signal
Sequence of Fibroblast growth factor 2 (Homo sapiens) (P09038 whole entry, looked up): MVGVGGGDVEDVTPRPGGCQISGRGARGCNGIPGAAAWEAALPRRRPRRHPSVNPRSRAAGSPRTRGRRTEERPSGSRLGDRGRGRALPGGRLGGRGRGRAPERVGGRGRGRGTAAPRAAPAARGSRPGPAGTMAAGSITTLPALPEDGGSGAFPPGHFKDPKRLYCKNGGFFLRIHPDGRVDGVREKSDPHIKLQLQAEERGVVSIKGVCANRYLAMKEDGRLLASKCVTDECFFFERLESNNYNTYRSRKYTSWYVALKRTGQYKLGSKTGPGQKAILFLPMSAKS

[7] = mitochondrial membrane potential change in A549 cells, profiling panel, cell-based, JC-1 fluorescence, basal, 24 h, 100 nL (AID 1138); conditions: higher = more signal;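 further: A549 lung adenocarcinoma cells under basal conditions with no added stimulus; test concentration not given here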
Lefty1 = Lefty1 binders on small-molecule microarrays, primary screen, biochemical, small-molecule microarray, 635/667 nm fluorescence (AID 1139); conditions: small-molecule microarray binding, fluorescence 635/667; higher = more signal
[8] = tested on: wheat germ agglutinin (Triticum aestivum), Alexa647-labelled; assay: wheat germ agglutinin binders on compound microarrays, profiling panel, artefact control for SMM control-protein annotation, biochemical, small-molecule microarray, 635/667 nm fluorescence (AID 1140); conditions: WGA-A647 binding, 635 nm fluorescence, higher = more signal;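 further: score merges 667 nm feature emission with signal to noise over triplicate slides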
[9] = molecular target: Luciferin 4-monooxygenase (Photinus pyralis) (UniProt P08659); assay: firefly luciferase enzyme inhibitors, primary screen, biochemical, luminescence, purified enzyme, 2006 set (AID 1141); conditions: SteadyGlo luminescence, 30 min, higher = more signal, called active from +8 up or from −8 down;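 further: cell-free assay with purified firefly luciferase at 100 ng per well in PBS; test concentration not given here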
Sequence of Luciferin 4-monooxygenase (Photinus pyralis) (P08659 whole entry, looked up): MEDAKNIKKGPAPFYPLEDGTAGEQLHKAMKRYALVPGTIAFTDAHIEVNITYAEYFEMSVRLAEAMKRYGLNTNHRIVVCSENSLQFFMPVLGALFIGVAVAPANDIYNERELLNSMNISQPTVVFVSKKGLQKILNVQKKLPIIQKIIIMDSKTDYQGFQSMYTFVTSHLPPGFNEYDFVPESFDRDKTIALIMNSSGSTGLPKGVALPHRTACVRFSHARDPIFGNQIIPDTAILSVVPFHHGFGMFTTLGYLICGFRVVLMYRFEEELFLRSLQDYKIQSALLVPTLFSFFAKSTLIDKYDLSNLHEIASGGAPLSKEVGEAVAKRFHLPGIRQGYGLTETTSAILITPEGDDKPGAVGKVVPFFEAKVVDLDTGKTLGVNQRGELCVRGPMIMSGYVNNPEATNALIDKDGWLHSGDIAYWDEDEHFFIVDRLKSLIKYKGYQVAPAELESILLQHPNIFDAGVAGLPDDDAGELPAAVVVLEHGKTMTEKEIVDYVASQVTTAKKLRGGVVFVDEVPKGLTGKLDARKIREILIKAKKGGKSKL

[10] = tested on: Wnt5a (protein binding on small-molecule microarray); assay: Wnt5a binders on small-molecule microarray, primary screen, biophysical, 635/667 nm fluorescence (AID 1142); conditions: 635 nm fluorescence, higher = more signal;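 further: fluorescence read at 667 nm with signal to noise per printed feature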
[11] = cell viability in Huh7 cells, primary screen, cytotoxicity control for HCV replication inhibitor project, CellTiter-Glo luminescence, basal, 48 h (AID 1143); conditions: Huh7 HCV replicon, higher = more signal, called active from +8 up or from −8 down;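 further: Huh7 hepatoma cells carrying a hepatitis C replication reporter with no stimulus; test concentration not given here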
[12] = P. aeruginosa biofilm formation inhibitors, primary screen, PAO1 strain, BacTiter-Glo luminescence, LB-PBS (AID 1144); conditions: 12 h, higher = more signal
[13] = CREB reporter modulators without forskolin, primary screen, cell-based, PC12, CRE-LacZ reporter, unstimulated (AID 1145); conditions: no forskolin, luminescence, 4.5 h, higher = more signal, called active from +8 up or from −8 down
[14] = CREB reporter modulators under forskolin, primary screen, cell-based, PC12, CRE-LacZ reporter, forskolin-stimulated (AID 1146); conditions: luminescence, 4.5 h, higher = more signal, called active from +8 up or from −8 down;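 further: PC12 cells with 6xCRE LacZ reporter stimulated by forskolin 10 µM; beta-galactosidase reporter signal reflecting CREB driven transcription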
[15] = molecular target: Streptavidin (Streptomyces avidinii) (UniProt P22629); assay: streptavidin binders on small-molecule microarray, primary screen, artefact control for SMM compound annotation, biophysical, 635/667 nm fluorescence (AID 1147); conditions: streptavidin binding, higher = more signal;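 further: signal reflects streptavidin binding to arrayed compounds as a control protein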
Sequence of Streptavidin (Streptomyces avidinii) (P22629 whole entry, looked up): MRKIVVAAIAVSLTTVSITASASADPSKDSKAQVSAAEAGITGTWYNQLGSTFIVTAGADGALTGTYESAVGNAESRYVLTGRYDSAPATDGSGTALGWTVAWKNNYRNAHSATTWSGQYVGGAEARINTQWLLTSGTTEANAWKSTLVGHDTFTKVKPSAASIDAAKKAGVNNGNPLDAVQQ

[16] = small-molecule binders of probe aInhba, primary screen, biochemical, small-molecule microarray, 635/667 nm fluorescence (AID 1148); conditions: higher = more signal;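 further: score merges 667nm spot fluorescence with signal-to-noise for antibody binding to printed compounds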
Torsin-1A (Homo sapiens) [17] = molecular target: Torsin-1A (Homo sapiens) (UniProt O14656); assay: torsin A binders from cell lysate, primary screen, small-molecule microarray, wild-type, 635/667 nm (AID 1149); conditions: COS7 hTOR1A-WT lysate, 635 nm fluorescence, higher = more signal
Sequence of Torsin-1A (Homo sapiens) (O14656 whole entry, looked up): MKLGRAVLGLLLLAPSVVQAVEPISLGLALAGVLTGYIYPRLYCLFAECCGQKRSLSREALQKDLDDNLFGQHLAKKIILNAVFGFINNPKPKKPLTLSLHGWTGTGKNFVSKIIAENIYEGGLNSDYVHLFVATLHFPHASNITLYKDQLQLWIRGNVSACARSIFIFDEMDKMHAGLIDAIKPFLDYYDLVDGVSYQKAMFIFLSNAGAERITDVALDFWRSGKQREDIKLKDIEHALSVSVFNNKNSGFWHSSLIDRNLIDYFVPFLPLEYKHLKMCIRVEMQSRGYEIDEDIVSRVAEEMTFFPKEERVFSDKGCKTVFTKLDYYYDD

Torsin-1A (Homo sapiens) [18] = molecular target: Torsin-1A (Homo sapiens) (UniProt O14656); assay: small-molecule binders of mutant TOR1A in lysate, primary screen, cell lysate, small-molecule microarray, COS7 lysate, 635/667 nm fluorescence (AID 1150); conditions: COS7 hTOR1A mutant lysate, 635 nm fluorescence, higher = more signal;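 further: score pools 667 nm emission and signal to noise measuring lysate protein binding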
[19] = tested on: Sonic hedgehog protein (Shh); assay: small-molecule binders of Shh protein, primary screen, biochemical, small-molecule microarray, 635/667 nm fluorescence (AID 1151); conditions: small-molecule microarray binding, 635 nm fluorescence; higher = more signal;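 further: Shh protein binding to compounds spotted on small-molecule microarray slides; score combines spot fluorescence intensity with signal-to-noise across triplicate slides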

Compound	composite z-score [1]	composite z-score [2]	composite z-score [3]	composite z-score [4]	composite z-score [5]	composite z-score [6]	z-score [7]	composite z-score (Lefty1)	composite z-score [8]	z-score [9]	composite z-score [10]	z-score [11]	z-score [12]	z-score [13]	z-score [14]	composite z-score [15]	composite z-score [16]	composite z-score (Torsin-1A (Homo sapiens) [17])	composite z-score (Torsin-1A (Homo sapiens) [18])	composite z-score [19]
CC(CO)N1C(=O)[C@@H]2[C@H]3C(=O)OCC=C[C@H]3OC23C=CCN(C(C)(C)C)C(=O)[C@@H]13 (stereo not given in full)	-1.15	-0.833	-0.367	-0.591	-0.187	-0.0701	-0.28	-0.114	-0.104	-0.069 (inactive)	-0.329	-0.304 (inactive)	1.15 (inactive)	-0.354 (inactive)	-0.304 (inactive)	0.769	-0.154	-1.5	-0.163	-0.405
CCC[C@@H]1C[C@@]1(CCC)[C@@H](NC(=O)OCc1ccccc1)c1ccc(-c2ccccc2)cc1	-0.526	-0.691	-0.278	-1.37	0.136	-0.824	0.289	-0.543	-0.693	-0.765 (inactive)	-0.189	-1.28 (inactive)	-0.0658 (inactive)	-0.375 (inactive)	0.785 (inactive)	-0.504	-0.12	-0.301	-0.928	-0.895
CCCC[C@@H]1C[C@H]1[C@@H](NC(=O)c1ccccc1)c1ccc(C(F)(F)F)cc1	0.581	-0.551	-0.0796	-2.43	-1	-1.19	-0.0527	-0.549	-0.331	0.286 (inactive)	-0.547	0.085 (inactive)	0.401 (inactive)	-0.572 (inactive)	0.24 (inactive)	0.056	-0.143	-1.15	-0.349	-1.85
C=CCC(OC(C)=O)[C@@H]1[C@@H](N(Cc2cccc3ccccc23)C(=O)Cc2ccc(OC)cc2)c2cc(OCCCO)ccc2N1C(=O)c1ccc2ccccc2n1 (stereo not given in full)	-0.115	-0.0569	0.833	0.733	0.822	0.0677	0.343	-0.0766	0.174	0.565 (inactive)	0.216	-2.08 (inactive)	-0.253 (inactive)	-0.374 (inactive)	1.3 (inactive)	1.05	0.0569	-0.512	0.0537	0.524
CCOC(=O)C[C@H]1[C@H](OC(=O)c2ccccc2-c2ccccc2)[C@@H](NC(=O)C2CCCCC2)c2cc(OCCCO)ccc2N1C(=O)Cc1ccc(OC)cc1	0.0271	-0.525	0.559	-0.873	-0.211	-0.377	1.58	0.442	0.752	0.0079 (inactive)	0.0136	-0.226 (inactive)	0.642 (inactive)	4.65 (inactive)	0.899 (inactive)	0.0611	-0.0736	-0.0183	0.307	-0.0275
O=C1C2C=CC(C(O)c3ccc(Br)cc3)N(Nc3ccccc3F)C2C(=O)N1c1ccccc1 (stereo not given)	2.57	0.992	-0.312	0.967	0.0288	-0.265	0.147	-0.107	0.672	1.71 (inactive)	-0.0758	-2.94 (inactive)	-1.76 (inactive)	-1.02 (inactive)	-0.0733 (inactive)	0.738	-0.204	-0.423	-0.0946	-0.481
COc1ccc([Si](C)(C)[C@@H]2[C@@H](CC(=O)N3Cc4ccccc4C[C@H]3CO)O[C@]3(C(=O)N(Cc4cccc(N5C(=O)c6cccc7cccc5c67)c4)c4ccccc43)[C@H]2C)cc1	0.846	0.956	0.434	0.883	1.35	1.62	0.129	0.937	0.423	-0.347 (inactive)	0.51	-4.1 (inactive)	-0.194 (inactive)	0.861 (inactive)	0.838 (inactive)	0.211	0.0091	0.786	0.535	1.19
O=C1OCC=C[C@H]2OC34C=CCN(Cn5nnc6ccccc65)C(=O)[C@H]3N(CCCO)C(=O)[C@@H]4[C@@H]12 (stereo not given in full)	0.21	-0.603	-0.506	-1.3	-0.537	-0.241	-0.842	-0.618	-0.43	0.314 (inactive)	-0.439	-2.27 (inactive)	-1.17 (inactive)	-0.887 (inactive)	-0.247 (inactive)	-0.266	-0.224	0.183	-1.85	0.182
CCCC[C@@H]1C[C@H]1[C@@H](NC(=O)c1cccs1)c1ccc(C(F)(F)F)cc1	0.904	-0.654	-0.0276	-0.364	0.301	-0.38	0.503	0.222	-0.945	1.2 (inactive)	-0.553	-0.368 (inactive)	0.195 (inactive)	0.962 (inactive)	1.57 (inactive)	0.189	-0.147	-0.848	-0.589	0.652
CCOC(=O)C[C@H]1[C@H](OC(=O)c2cc3ccccc3oc2=O)[C@@H](NC(=O)c2ccc(-c3ccccc3)cc2)c2cc(OCCCO)ccc2N1C(=O)c1ccccc1	0.942	1.2	0.309	0.711	1.34	0.92	-1.24	1.16	0.997	0.207 (inactive)	0.624	-2.84 (inactive)	1.02 (inactive)	5.66 (inactive)	-0.818 (inactive)	0.509	0.027	1.4	-0.0812	1.87
